Compound activity: PubChem BioAssay, several laboratories
Sampled rows, rich in hits. Any-hit rate of the full collection: about 1.5%.
HDAC3 inhib = HDAC3 deacetylase inhibitors, primary screen, biochemical, fluorescence, cell-free homogeneous; Histone deacetylase 3 (Homo sapiens), O15379; recombinant HDAC3, fluorogenic peptide/trypsin coupled; inhibition, % at 8.3 µM; actives 0.15% (n = 320,000); AID 2718, 2010; in the data active = inhibition above about 26%, passing the limit was not always enough; inconclusive = no clear call, values can overlap the other calls
Target sequence (O15379 whole entry, looked up): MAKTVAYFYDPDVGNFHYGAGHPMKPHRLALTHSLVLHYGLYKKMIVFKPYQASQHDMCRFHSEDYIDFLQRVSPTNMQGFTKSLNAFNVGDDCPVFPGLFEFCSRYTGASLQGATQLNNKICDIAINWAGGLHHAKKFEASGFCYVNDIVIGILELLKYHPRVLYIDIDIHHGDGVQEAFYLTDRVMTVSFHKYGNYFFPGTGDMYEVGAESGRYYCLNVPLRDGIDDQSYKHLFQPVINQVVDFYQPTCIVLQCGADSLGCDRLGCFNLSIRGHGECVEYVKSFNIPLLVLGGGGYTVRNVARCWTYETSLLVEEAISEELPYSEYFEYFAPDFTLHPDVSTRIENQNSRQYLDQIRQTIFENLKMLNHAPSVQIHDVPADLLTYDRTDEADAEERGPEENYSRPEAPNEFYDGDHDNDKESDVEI
NALP1 yeast inh = NALP1 inflammasome inhibitors in reconstituted yeast, colorimetric, S. cerevisiae, triplicate retest | actives 0.61% (n = 280,000) | inhibition, % at 10 µM | S. cerevisiae NALP1/ASC/caspase-1 growth, X-gal OD620, 72 h; in the data active = inhibition mostly above about 24%, no sharp cut-off; inactive = mostly below about 32%
NALP3 yeast inh = NALP3 inflammasome inhibitors in reconstituted yeast, primary screen, luminescence, uHTS; actives 0.39% (n = 330,000); Yeast reconstituted NLRP3/ASC/caspase-1, beta-gal luminescence, 24 h; AID 2825, 2010; inhibition, % at 10 µM;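 active = inhibition of 50% or more; inactive = inhibition below 50%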
PolyA inh = polyadenylation inhibitors in yeast reporter cells, primary screen, luminescence, S. cerevisiae | S. cerevisiae SKY197-pL101 polyadenylation reporter, beta-gal luminescence; efflux-impaired pdr1/pdr3 knockout yeast; score 100 = 6 SD above DMSO | activity score, % at 12 µM | actives 0.02% (n = 300,000);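 active = lowest replicate activity score at least 50, where 100 means six control SD above control mean; inconclusive = lowest score under 50 but half or more replicates reach 50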;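 note: yeast exposed to compound for 9 h at 30 °C; higher score means more reporter readthrough which indicates perturbed polyadenylation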
Efflux pump mplx = inhibitors of Candida efflux pumps in yeast, primary screen, S. cerevisiae, Nile Red, multiplex. actives 0.44% (n = 330,000). inhibition, % at 10 µM. S. cerevisiae Candida pump triplex;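 active = plate passing quality check with inhibition over a set limit, or well fluorescence over plate mean plus 4 SD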;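 note: Nile Red retained in pooled yeast measured as flow cytometry median fluorescence; higher means more Nile Red kept so more efflux inhibition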
JMJD2C inh = inhibitors of GASC-1 histone demethylase, primary screen, biochemical, fluorescence, DELFIA europium; GST-JMJD2C(1-420) H3K9me3 demethylation; inhibition, % at 2.35 µM; actives 0.069% (n = 330,000); AID 2099, 2009;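 active = more than half of a compound's replicate wells show inhibition beyond 50%, single wells judged on their own value; inconclusive = some, but no more than half, of replicates pass 50% inhibition; inactive = no replicate passes 50% inhibition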;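 note: signal counts dimethyl H3K9 product captured on neutravidin plate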
NALP3 yeast conf = NALP3 inhibitors retested in yeast, confirmation, luminescence, single concentration; shares compounds with NALP3 yeast inh; yeast expressing human NALP3; inhibition, % at 10 µM; actives 81% (n = 1,300); in the data active = inhibition above about 48%
Casp1 ASC ctr = CASP1-PYCARD signaling inhibition in yeast, confirmatory test, counterassay for NLRP3 inhibitor program, one-dose. inhibition, % at 10 µM. actives 66% (n = 1,000). shares compounds with NALP3 yeast inh. AID 488784, 2010. yeast expressing Caspase-1-ASC, luminescence counter screen
NALP3 retest = NALP3 inhibitors in yeast, repeat test, confirmation, luminescence, single concentration, retest; AID 488794, 2010; shares compounds with NALP3 yeast inh; inhibition, % at 10 µM; yeast expressing human NALP3, luminescence read-out; actives 53% (n = 1,000)
Hits are given with their value; n = inactive; u = inconclusive; x = not tested or not shown. Cut-off read from the data, not from the text of the source, unless noted: active = inhibition above about 50%; inactive = the rest.

SMILES	HDAC3 inhib	NALP1 yeast inh	NALP3 yeast inh	PolyA inh	Efflux pump mplx	JMJD2C inh	NALP3 yeast conf	others
COC(=O)C1=C(c2ccc(OCc3ccccc3)cc2)C[C@@H]2CC[C@H]1N2C(=O)NCc1ccc([N+](=O)[O-])cc1	n	x	n	x	n	n	x
CCn1nc(-c2ccccc2)nc2c(=O)n(C)c(=O)nc1-2	n	42	62	n	n	n	86	Casp1 ASC ctr=94;NALP3 retest=88
C[C@]12CC[C@H](O)C[C@@H]1CC[C@@H]1[C@@H]2CC[C@]2(C)C(=O)CC[C@@H]12	n	n	67	n	n	n	62	Casp1 ASC ctr=62;NALP3 retest=n
C[C@]12CC[C@H](O)CC1=CCC1C2CC[C@@]2(C)C1C[C@@H]1CC(=O)O[C@@H]12 (some centres not stated)	n	x	n	x	n	n	x
COC(=O)C1=C(c2ccccc2)C[C@@H]2CC[C@H]1N2C	n	x	n	x	n	n	x
CCc1ccc(CN2CCN(Cc3cc(Br)ccc3O)CC2)cc1	n	n	n	n	n	n	x
Nc1c2c(nc3sc4c(c13)CCCC4)CCCC2	n	n	71	n	n	n	82	Casp1 ASC ctr=54;NALP3 retest=57
C[C@]12CCC3C(CC[C@H]4C[C@@H](O)CC[C@]34C)C1CC[C@@H]2OC(=O)[C@H](N)CCCCN (some centres not stated)	n	x	66	x	n	n	57
CN1CCN(c2ccc(Cl)cc2N)CC1	n	n	n	n	n	n	x
Oc1c(Br)cc(Br)cc1Br	n	x	n	x	n	n	x
C[C@@H]1CC2C3CC=C4C[C@@H](O)CC[C@]4(C)C3CC[C@]2(C)[C@H]1O (some centres not stated)	n	x	57	x	n	n	n
CN1/C(=C\C=C\C2=[N+](C)c3ccc4ccccc4c3C2(C)C)C(C)(C)c2ccccc21	n	57	53	x	106	n	53
O=C1c2ccccc2C(=O)N1Cc1nc2ccccc2c(=O)n1-c1cccnc1	n	n	n	n	n	n	x
CCOC(=O)C1=Nc2ccccc2/C1=C\c1c(O)n(C)c(=O)n(C)c1=O	n	n	53	n	n	u	n
O=C(NC(=C(Cl)Cl)P(=O)(c1ccccc1)c1ccccc1)c1ccccc1	n	n	n	n	n	n	x
C[C@]12CC[C@H](OS(=O)(=O)O)CC1=CC[C@@H]1[C@@H]2CC[C@]2(C)C(=O)CC[C@@H]12	n	x	n	n	n	n	x
C[C@]12CCC3C(CC[C@H]4C[C@@H](O)CC[C@]34C)C1CCC2=O (some centres not stated)	n	x	64	x	n	n	66	Casp1 ASC ctr=63;NALP3 retest=n
COC(=O)C1=C(c2ccc(F)cc2OCc2ccccc2)C[C@@H]2CC[C@H]1N2C(=O)NC1Cc2ccccc2C1	n	x	n	x	n	x	x
COC(=O)c1c2[n+](cc3cc(OC)c(OC)cc13)CCc1cc(OC)c(OC)cc1-2	n	x	n	n	n	n	x
Clc1ccc(N2CC2c2ccncc2)cc1 (configuration not stated)	n	n	n	n	n	n	x
C[C@]12CCC(=O)C=C1C=CC1C2CC[C@]2(C)C(=O)CCC12 (some centres not stated)	n	x	50	x	n	x	57
COc1cc2c(cc1OC)CN(c1ccc([N+](=O)[O-])c(C(F)(F)F)c1)CC2	n	n	50	n	n	n	n
CC(=O)O[C@H]1C[C@@H]2CC[C@@H]3[C@H](CC[C@]4(C)C(=O)CC[C@@H]34)[C@@]2(C)C[C@@H]1OC(C)=O	n	x	n	x	n	n	x
Cc1nn(C)c(C)c1/C=C1/CC2C3CC=C4CC(O)CCC4(C)C3CCC2(C)C1=O (configuration not stated)	n	n	n	n	n	n	x
O=C1c2ccccc2C(=O)N1Cc1nc2ccccc2c(=O)n1-c1ccc(Br)cn1	n	n	61	n	n	n	74	Casp1 ASC ctr=n;NALP3 retest=n
C[C@]12CC[C@H](N)CC1=CCC1C2CC[C@@]2(C)C1CC[C@@H]2O (some centres not stated)	n	x	56	x	n	n	56
CC(=O)OCC(=O)[C@H]1CC[C@H]2[C@@H]3CC[C@H]4C[C@H](O)CC[C@]4(C)[C@H]3C(=O)C[C@]12C	n	x	56	x	n	x	71	Casp1 ASC ctr=53;NALP3 retest=53
C[C@]12CCC(=O)C=C1CCC1C2CC[C@@]2(C)C1CC[C@@H]2O (some centres not stated)	n	x	53	x	n	n	60
Cc1ccc2nc3c(cc2c1)CC1(C(=O)N(C)C(=O)N(C)C1=O)C1COCCN31 (configuration not stated)	n	n	n	n	n	n	x
